Common to all, as to assay: log2 fold change, soluble protein after heating vs DMSO (PISA); higher = thermal stabilisation; K562 cells, 10 uM, 30 min; active = over 0.2 and 3.5 SD of the protein, either way, in both replicates (recomputed)
One test has as its target AAGAB (UniProt Q6PD74). An outline of the steps:
(§1)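 Quantification of soluble protein used TMTpro 16plex LC-MS/MS, with channel sums equalised. Samples were the supernatant after 21,000xg for 90 min of pooled aliquots from K562 cells (2×10^6 cells/mL) treated with 10 μM compound for 30 min, heated for 3 min over 48°C-58°C, and extracted in PBS with 0.5% NP-40 at 4°C. Values, from duplicates, describe thermal stability against control samples on a log2 fold-change scale.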

Test [1] concerns the target AAK1 (UniProt Q2M2I8). An outline of the steps:
as §1

In test [2] the target is AAK1 (UniProt A0A096LP25). An outline of the steps:
as §1

Each structure is given as a SMILES string. Targets with a hit are over-represented here; the source holds about 7,900 in all. About 0.6% of all pairs of compound and target were hits. Values without a mark were called inactive.

Consider 31 molecules from the supplement of paper PMC10849652.

Chain of AAGAB (Q6PD74 whole entry, looked up): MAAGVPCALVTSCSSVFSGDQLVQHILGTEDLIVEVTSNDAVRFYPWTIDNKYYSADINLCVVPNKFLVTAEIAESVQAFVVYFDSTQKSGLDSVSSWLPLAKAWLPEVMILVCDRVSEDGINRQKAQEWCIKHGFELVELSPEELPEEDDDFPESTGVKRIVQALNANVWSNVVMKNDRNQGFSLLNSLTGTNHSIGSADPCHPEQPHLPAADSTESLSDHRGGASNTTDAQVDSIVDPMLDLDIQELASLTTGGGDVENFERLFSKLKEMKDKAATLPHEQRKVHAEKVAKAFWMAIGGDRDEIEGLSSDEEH
Chain of AAK1 (UniProt Q2M2I8) (Q2M2I8 whole entry, looked up): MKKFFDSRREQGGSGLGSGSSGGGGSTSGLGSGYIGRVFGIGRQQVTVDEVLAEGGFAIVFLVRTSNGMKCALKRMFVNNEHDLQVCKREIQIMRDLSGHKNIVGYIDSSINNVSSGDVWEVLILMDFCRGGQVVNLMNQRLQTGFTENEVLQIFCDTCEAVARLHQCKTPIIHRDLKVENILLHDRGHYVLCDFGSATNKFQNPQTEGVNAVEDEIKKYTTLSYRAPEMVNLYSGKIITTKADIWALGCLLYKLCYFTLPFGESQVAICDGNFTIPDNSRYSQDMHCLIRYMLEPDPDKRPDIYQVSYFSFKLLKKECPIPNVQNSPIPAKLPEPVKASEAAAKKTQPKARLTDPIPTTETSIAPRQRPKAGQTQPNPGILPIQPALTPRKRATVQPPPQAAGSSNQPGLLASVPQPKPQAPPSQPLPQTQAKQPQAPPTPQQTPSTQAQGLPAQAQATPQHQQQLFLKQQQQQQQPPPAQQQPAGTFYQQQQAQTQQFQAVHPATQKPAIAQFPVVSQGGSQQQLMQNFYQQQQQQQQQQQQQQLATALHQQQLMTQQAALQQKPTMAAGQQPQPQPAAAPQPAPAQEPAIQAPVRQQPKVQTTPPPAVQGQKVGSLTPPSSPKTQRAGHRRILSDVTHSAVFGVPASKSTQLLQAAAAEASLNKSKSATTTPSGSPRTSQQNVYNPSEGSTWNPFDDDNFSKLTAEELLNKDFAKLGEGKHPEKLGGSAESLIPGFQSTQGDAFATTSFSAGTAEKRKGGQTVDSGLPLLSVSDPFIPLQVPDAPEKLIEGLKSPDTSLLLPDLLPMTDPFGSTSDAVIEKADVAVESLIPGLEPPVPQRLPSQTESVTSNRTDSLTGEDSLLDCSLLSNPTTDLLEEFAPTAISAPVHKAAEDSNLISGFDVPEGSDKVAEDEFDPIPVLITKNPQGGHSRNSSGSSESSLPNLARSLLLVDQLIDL

In the case of `CC[C@@H]1C(=O)N(C)c2cnc(Nc3ccc(C(=O)N[C@H]4CC[C@H](N5CCN(CC6CC6)CC5)CC4)cc3OC)nc2N1C(C)C` [volasertib], the log2 fold change with AAGAB was -0.551 (active); with AAK1 [1], 0.121.

Regarding `Nc1ccccc1NC(=O)c1ccc(CNC(=O)OCc2cccnc2)cc1` [entinostat], the values for the log2 fold change with AAGAB, with AAK1 [2] and with AAK1 [1] were 0.004, -0.061 and -0.015, respectively.

As to `NC(=O)c1ccc2nc(-c3ccc(Oc4ccc(Cl)cc4)cc3)[nH]c2c1`, the log2 fold change was -0.068 in the test with AAGAB, 0.02 with AAK1 [2] and 0.005 with AAK1 [1].

Consider `CC[C@@H]1C(=O)N(C)c2cnc(Nc3ccc(C(=O)NC4CCN(C)CC4)cc3OC)nc2N1C1CCCC1`, for which the log2 fold change is -0.106 with AAGAB, -0.086 in the test with AAK1 [2] and 0.078 with AAK1 [1].

With `COc1cccc2cc(-c3nc([C@H]4CC[C@H](C(=O)O)CC4)n4ncnc(N)c34)[nH]c12`, the log2 fold change with AAGAB is -0.045; in the test with AAK1 [2], 0.129; with AAK1 [1], 0.022.

Take `Fc1ccc(Cl)cc1-c1nc(Nc2ccncc2)c2nccnc2n1`: the log2 fold change with AAGAB is 0.079; with AAK1 [2], -0.027; with AAK1 [1], 0.019.

Regarding `CCCS(=O)(=O)Nc1ccc(F)c(C(=O)c2c[nH]c3ncc(Cl)cc23)c1F`, the log2 fold change with AAGAB is 0.144; in the test with AAK1 [1], -0.028.

On to `CC(C)(O)CC(=O)NCCn1ccc2ncnc(Nc3ccc(Oc4cccc(C(F)(F)F)c4)c(Cl)c3)c21`, for which the figures for the log2 fold change in the test with AAGAB, with AAK1 [2] and in the test with AAK1 [1] were -0.146, -0.034 and 0, respectively.

Consider `O=C1NC(=O)/C(=C\c2ccc3nccnc3c2)S1`, for which the values for the log2 fold change with AAGAB, in the test with AAK1 [2] and with AAK1 [1] were 0.027, 0.107 and 0.033, respectively.

Turning to `O=C1NC(=NCc2cccs2)S/C1=C\c1ccc2ncccc2c1`, the results for the log2 fold change with AAGAB, with AAK1 [2] and in the test with AAK1 [1] were -0.059, 0.234 and 0.339, respectively.

`C[C@@H]1COCCN1c1cc(C2(S(C)(=O)=O)CC2)nc(-c2cccc3[nH]ccc23)n1`: the log2 fold change with AAGAB was -0.035; with AAK1 [2], 0.012; with AAK1 [1] it was 0.028.

`Cn1cc(-c2ccc3nnc(C(F)(F)c4ccc5ncccc5c4)n3n2)cn1`: the log2 fold change was -0.121 with AAGAB, -0.079 with AAK1 [2] and -0.086 with AAK1 [1].

As to `CN1CCN(c2nc(C3=C(c4c[nH]c5ccccc45)C(=O)NC3=O)c3ccccc3n2)CC1` [sotrastaurin], the log2 fold change in the test with AAGAB was 0.007; in the test with AAK1 [2], -0.005; in the test with AAK1 [1], -0.196.

`Cn1cncc1[C@@](N)(c1ccc(Cl)cc1)c1ccc2c(c1)c(-c1cccc(Cl)c1)cc(=O)n2C` [tipifarnib]: the log2 fold change is -0.031 in the test with AAGAB and -0.057 with AAK1 [1].

Consider `Cc1cccc(CC(=O)N2CCc3c2ccc(-c2cn(C)c4ncnc(N)c24)c3F)n1`, for which the values for the log2 fold change with AAGAB, in the test with AAK1 [2] and in the test with AAK1 [1] were 0.016, -0.017 and -0.048, respectively.

With `CNC(=O)c1ccccc1Nc1nc(Nc2ccc(N3CCOCC3)cc2OC)ncc1Cl`, the log2 fold change is 0.112 with AAGAB, 0.333 in the test with AAK1 [2] and 0.281 with AAK1 [1].

On to `COc1cc2nc(-c3cc(F)ccc3O)nc(N[C@@H]3CNC[C@H]3C(C)(C)O)c2cc1OC`, for which the log2 fold change with AAGAB is -0.064; with AAK1 [1] it was 0.024.

As for `C[C@@H](Oc1cc(-c2cnn(C3CCNCC3)c2)cnc1N)c1c(Cl)ccc(F)c1Cl` [crizotinib], the log2 fold change with AAGAB was -0.134; in the test with AAK1 [2], 0.124; with AAK1 [1] it was 0.169.

Turning to `O=C(Nc1nc2ccccc2n1CCN1CCOCC1)c1cccc([N+](=O)[O-])c1` [IRAK-1-4 Inhibitor I], the log2 fold change with AAGAB was -0.016; with AAK1 [2] it was -0.063; with AAK1 [1] it was -0.085.

With `CC1=C(C(=O)Nc2cc3cn[nH]c3cc2F)C(c2ccc(C(F)(F)F)cc2)CC(=O)N1` (configuration not stated), the log2 fold change with AAGAB was -0.004; in the test with AAK1 [2], -0.113; with AAK1 [1], -0.055.

Turning to `CN(C)CC(=O)Nc1ccc2[nH]c(=O)c3ccccc3c2c1`, the log2 fold change was 0.021 with AAGAB, 0.037 with AAK1 [2] and 0.087 with AAK1 [1].

With `c1cn2cc(-c3ccc4cn[nH]c4c3)nc(Nc3ccc(N4CCOCC4)cc3)c2n1` [entospletinib], the log2 fold change in the test with AAGAB was 0.116; in the test with AAK1 [2], 0.224; in the test with AAK1 [1] it was 0.132.

Regarding `CCCc1cc(C)[nH]c(=O)c1CNC(=O)c1cc(-c2ccnc(N3CCN(C)CC3)c2)cc2c1cnn2C(C)C`, the results for the log2 fold change with AAGAB, with AAK1 [2] and with AAK1 [1] were -0.02, -0.026 and 0.08, respectively.

As for `O=C(CCCCCCC(=O)Nc1ccccc1)NO` [vorinostat], the log2 fold change was -0.009 with AAGAB, -0.007 with AAK1 [2] and 0.074 with AAK1 [1].

Take `CN1CCC(CNc2ccc3ncc(-c4cccc(OC(F)(F)F)c4)n3n2)CC1`: the figures for the log2 fold change with AAGAB, with AAK1 [2] and with AAK1 [1] were -0.228, 0.332 and 0.27, respectively.

For the molecule `Cc1ccc(Sc2cncc3sc(C(N)=O)cc23)cc1`, the log2 fold change was -0.012 with AAGAB and 0.032 with AAK1 [1].

On to `C#Cc1cccc(Nc2ncnc3cc(OCCOC)c(OCCOC)cc23)c1` [erlotinib], for which the log2 fold change in the test with AAGAB is 0.251; with AAK1 [2] it was 0.043; with AAK1 [1], -0.028.

In the case of `CS(=O)(=O)CCNCc1ccc(-c2ccc3ncnc(Nc4ccc(OCc5cccc(F)c5)c(Cl)c4)c3c2)o1` [lapatinib], the log2 fold change with AAGAB was -0.038; with AAK1 [1], 0.038.

`Cc1ccc(NC(=O)c2ccc(CN3CC[C@H](N(C)C)C3)c(C(F)(F)F)c2)cc1Nc1nccc(-c2cncnc2)n1` [bafetinib]: the log2 fold change in the test with AAGAB is -0.046; with AAK1 [2], -0.058; with AAK1 [1], -0.016.

For the molecule `CNc1nc(-c2ccc3c(N)n[nH]c3c2)cc(N2C[C@@H](C(=O)NC3CCCCC3)CC[C@H]2C)n1`, the log2 fold change with AAGAB was -0.084; with AAK1 [2] it was 0.244; in the test with AAK1 [1], 0.252.

As for `Cn1cc(-c2ccc3c(c2)CCN3C(=O)Cc2cccc(C(F)(F)F)c2)c2c(N)ncnc21`, the log2 fold change with AAGAB was -0.197; with AAK1 [2], -0.05; with AAK1 [1], -0.011.
